# Assay results as given in PubChem BioAssay (NCATS).
# Values joined by “and” are separate entries in the source; they are usually repeats but may differ in a detail not shown here. Equal values may be shown once. Records with an inconclusive call do not appear. Where a call stands in place of a potency, no number is given. Active and inactive are the calls of the source. Calls follow the shape of the dose curve; as a rule, active = well fitted curve in the direction sought with a large enough effect; inconclusive = small, poorly fitted or top-dose-only effect, or another doubt; inactive = no such curve, though single readings can be large; an effect the other way counts as inactive or inconclusive.
# Columns and labels:
# [1] = target: N-terminal Xaa-Pro-Lys N-methyltransferase 1 (Homo sapiens) (UniProt Q9BV86); assay: qHTS Assay for Inhibitors of N-terminal methyltransferase 1 (NTMT1): LOPAC validation of the NTMT1 SAHH-coupled ThioGlo3 Assay (AID 1347143);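 also: SAH from peptide methylation measured as thiol fluorescence via SAHH coupling and ThioGlo3; nearly all actives have a fitted effect of over 70% in size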; also: potency is read from the fitted curve at half-maximal effect
# Outline: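 Steps: dispense 125nM NTMT1; pin-transfer test compounds at several concentrations, with 1uM RCC1-6 peptide as control; incubate 1 min; start with reagent holding 100uM SAM, 10uM SAHH, 15uM ThioGlo3; read at 0 and 30 min.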
# [2] = system: Zika virus NS2B-NS3 protease (unlinked); assay: Optimization of GU AMC qHTS for Zika virus inhibitors: Unlinked NS2B-NS3 protease assay (AID 1347151); also: nearly all actives have a fitted effect of over 80% in size; also: potency is read from the fitted curve at half-maximal effect
# Outline: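 Noncovalent NS2B hydrophilic domain–NS3 protease complex (25 nM final) in 10 mM Tris-HCl pH 8.0, 0.01% Tween 20; AMC substrate, room temperature 15 min (~20% conversion); fluorescence change normalized, 4-parameter Hill fit.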
# [3] = system: Zika virus NS2B-NS3 protease; assay: Primary screen GU AMC qHTS for Zika virus inhibitors (AID 1347154); also: nearly all actives have a fitted effect of over 70% in size
# Outline: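 Unlinked Zika NS2B hydrophilic domain–NS3 protease complex at 25 nM in 10 mM Tris-HCl pH 8.0, 0.01% Tween 20, with an AMC peptide substrate. Fluorescence change (340/450 nm) over 15 min at room temperature, normalized to controls, fitted to 4-parameter Hill.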
# [4] = system: Zika virus NS2B-NS3 protease (unlinked complex); assay: Primary screen GU Rhodamine qHTS for Zika virus inhibitors: Unlinked NS2B-NS3 protease assay (AID 1347159); also: nearly all actives have a fitted effect of over 60% in size
# Outline: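 Unlinked NS2B/NS3, 25 nM; Rhod110 peptide, 1.5 microM; compounds, up to 114 microM. Reaction run 15 min at RT in 10 mM Tris-HCl pH 8.0, 0.01% Tween 20; kinetic fluorescence change fitted with a 4-parameter Hill model.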
# [5] = system: Zika virus NS2B-NS3 protease (linked construct); assay: Primary screen NINDS Rhodamine qHTS for Zika virus inhibitors (AID 1347160); also: nearly all actives have a fitted effect of over 55% in size; also: potency is read from the fitted curve at half-maximal effect
# Outline: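 Single-chain NS2B-NS3 protease, 25 nM, pH 8.0; compounds preincubated 15 min. Activity: Rhodamine110 release from 1.5 microM substrate over 15 min, room temperature, data fitted to 4-parameter Hill.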
# [6] = Confirmatory screen GU Rhodamine qHTS for Zika virus inhibitors qHTS (AID 1347157); settings: purified enzyme assay, Rhodamine110 substrate fluorescence, 15 min; also: potency is read from the fitted curve at half-maximal effect; nearly all actives have a fitted effect of over 70% in size
# Outline: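 Noncovalent NS2B hydrophilic domain/NS3 protease complex (25 nM final) in 10 mM Tris-HCl pH 8.0, 0.01% Tween 20, preincubated 15 min with compounds (up to 114 microM), then 1.5 microM Rhodamine110 substrate. Fluorescence change over 15 min fitted to 4-parameter Hill.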
# [7] = ZIKV-mCherry secondary qHTS for Zika virus inhibitors (AID 1347158); also: top concentration of the series differs between compounds
# Outline: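 This orthogonal imaging screen measured ZIKV-mCherry infection of Vero cells exposed to compound, MOI 1, 48-72 h. Percent infection came from segmented nuclei scored mCherry-positive above 3 SD of negative controls.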
# [8] = Confirmatory screen NINDS Rhodamine qHTS for Zika virus inhibitors (AID 1347161); also: potency is read from the fitted curve at half-maximal effect; nearly all actives have a fitted effect of over 60% in size
# Outline: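 Percent inhibition, normalized to uninhibited and enzyme-free controls, is fitted to a 4-parameter Hill equation. Fluorescence change comes from a 15-min cleavage of 1.5 microM bis-peptide Rhodamine110 substrate by 25 nM linked NS2B-NS3 at room temperature.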
# [9] = system: Zika virus NS2B-NS3 protease (linked); assay: 384 well plate NINDS AMC confirmatory qHTS for Zika virus inhibitors (AID 1347163); settings: Recombinant NS2B-NS3 protease, Ac-VKTGKR-AMC fluorescence; also: potency is read from the fitted curve at half-maximal effect; nearly all actives have a fitted effect of over 50% in size
# Outline: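 Enzyme (5, 30 or 60 nM final) first met test compounds for ~15 min. The AMC-tagged peptide Ac-VKTGKR-AMC followed at 30 microM. Fluorescence was then recorded at 25 min and scaled against no-enzyme and no-inhibitor wells.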
# [10] = system: Zika virus NS2B-NS3 protease (unlinked complex); assay: Confirmatory screen GU AMC qHTS for Zika virus inhibitors (AID 1347153); also: nearly all actives have a fitted effect of over 70% in size
# Outline: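 Unlinked enzyme 25 nM, Tris pH 8.0/0.01% Tween 20; cpd 15 min RT, dark; + AMC substrate 10 µM (Km 18.3 µM); 340/450 nm read at t0 and 15 min; % inhibition → 4-param fit.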
# Chain of N-terminal Xaa-Pro-Lys N-methyltransferase 1 (Homo sapiens) (Q9BV86 whole entry, looked up): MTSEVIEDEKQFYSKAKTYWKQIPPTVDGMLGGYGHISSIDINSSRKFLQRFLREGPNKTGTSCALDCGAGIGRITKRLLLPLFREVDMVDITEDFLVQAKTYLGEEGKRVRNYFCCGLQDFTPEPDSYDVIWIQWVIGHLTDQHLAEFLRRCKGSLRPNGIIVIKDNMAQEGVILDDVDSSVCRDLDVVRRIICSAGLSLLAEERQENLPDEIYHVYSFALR
structure (smiles),measurement,setting,value
N[C@@H](CC(=O)O)C(=O)O,Potency,[1],inactive
same,Potency,[2],inactive
same,Potency,[3],inactive
O=S(=O)(c1cccc2c(I)cccc12)N1CCCNCC1,Potency,[1],39.8 µM (active)
same,Potency,[2],inactive
same,Potency,[3],inactive
CCNc1nc2c(ncn2[C@H]2C[C@H](O)[C@@H](CO)O2)c(=O)[nH]1,Potency,[1],inactive
same,Potency,[2],inactive
same,Potency,[4],inactive
same,Potency,[5],inactive
C[C@@H](CN1CCC(Cc2ccccc2)CC1)[C@@H](O)c1ccc(O)cc1,Potency,[1],inactive
same,Potency,[2],inactive
same,Potency,[3],inactive
O=C(Nc1cccc(C(=O)Nc2ccc(S(=O)(=O)O)c3cc(S(=O)(=O)O)cc(S(=O)(=O)O)c23)c1)Nc1cccc(C(=O)Nc2ccc(S(=O)(=O)O)c3cc(S(=O)(=O)O)cc(S(=O)(=O)O)c23)c1,Potency,[1],inactive
same,Potency,[3],inactive
same,Potency,[6],2.82 µM (active) and 1.41 µM (active)
same,outcome,[7],inactive
same,Potency,[8],2 µM (active) and 1.26 µM (active)
same,Potency,[9],22.4 µM (active)
O=C(Nc1ccccc1)c1cc([N+](=O)[O-])ccc1Cl,Potency,[1],inactive
same,Potency,[2],inactive
same,Potency,[3],inactive
COc1cccc(OC)c1OCCNCC1COc2ccccc2O1 (stereo not drawn),Potency,[1],inactive
same,Potency,[2],inactive
same,Potency,[3],inactive
CS(=O)(=O)c1ccc(-n2nc(C(F)(F)F)cc2-c2ccc(F)cc2)cc1,Potency,[1],inactive
same,Potency,[2],inactive
same,Potency,[4],inactive
same,Potency,[5],inactive
CC12C(=O)OC(=O)C1(C)C1CCC2O1 (stereo not drawn),Potency,[1],inactive
same,Potency,[2],inactive
same,Potency,[3],inactive
O=C(O)c1cc(=O)c2c(Cl)cc(Cl)cc2[nH]1,Potency,[1],inactive
same,Potency,[2],inactive
same,Potency,[3],inactive
CCCCCCCCCCCCCCCC(=O)OC(CC(=O)O)C[N+](C)(C)C (stereo not drawn),Potency,[1],inactive
same,Potency,[2],inactive
same,Potency,[3],inactive
Cc1ccc(O)c(N=Nc2ccccc2)n1,Potency,[1],50.1 µM (active)
same,Potency,[2],inactive
same,Potency,[3],inactive
O=[N+]([O-])c1ccc2c(c1)S(=O)(=O)C=C2,Potency,[1],44.7 µM (active)
same,Potency,[2],inactive
same,Potency,[3],inactive
O=C(Nc1ccc2c(c1)CCN(Cc1ncn[nH]1)C2)c1ccccc1-c1ccc(C(F)(F)F)cc1,Potency,[1],inactive
same,Potency,[2],inactive
same,Potency,[4],inactive
same,Potency,[5],inactive
O=C(Nc1ccncc1)c1cc([N+](=O)[O-])ccc1Cl,Potency,[1],inactive
same,Potency,[2],inactive
same,Potency,[3],inactive
CCN(CC)CCCCNc1ncc2cc(-c3c(Cl)cccc3Cl)c(NC(=O)NC(C)(C)C)nc2n1,Potency,[1],44.7 µM (active)
same,Potency,[2],2.99 µM (active)
same,Potency,[4],inactive
same,Potency,[5],inactive
O=c1[nH]c2cc(C(F)(F)F)ccc2n1-c1cc(C(F)(F)F)ccc1O,Potency,[1],inactive
same,Potency,[3],inactive
O=C1NC(=O)c2c1c(-c1ccccc1)cc1[nH]c3ccc(O)cc3c21,Potency,[1],50.1 µM (active)
same,Potency,[2],inactive
same,Potency,[3],inactive
CCCCCCCC/C=C\CCCCCCCC(=O)NCCO,Potency,[1],inactive
same,Potency,[2],inactive
same,Potency,[3],inactive
NS(=O)(=O)c1ccc(-n2nc(C(F)(F)F)cc2-c2ccc(Cl)cc2)cc1,Potency,[1],inactive
same,Potency,[2],inactive
same,Potency,[5],inactive
COC(=O)c1c(C)[nH]c(C)c1C(=O)c1ccccc1Cc1ccccc1,Potency,[1],inactive
same,Potency,[2],inactive
same,Potency,[3],inactive
COc1cc(SC)ccc1C(=O)N1CCC(Cc2ccccc2)CC1,Potency,[1],inactive
same,Potency,[2],inactive
same,Potency,[3],inactive
O=c1cc(-c2ccccc2)oc2c(O)c(O)ccc12,Potency,[1],56.2 µM (active)
same,Potency,[5],6.97 µM (active)
COC(=O)C1=C(C)NC(C)=C(C(=O)OC)C1c1cccc(NC(=O)NCCCN2CCC(c3cccc(OC)c3)CC2)c1,outcome,[10],inactive
same,Potency,[4],inactive
same,Potency,[5],inactive
C=C[C@@H]1CN2CC[C@@H]1C[C@H]2[C@H](O)c1ccnc2ccc(OC)cc12,outcome,[10],inactive
